# According to the supplement of paper PMC8728848:
# The full list was thinned out, with the strongest signals kept by preference.
# Columns and labels:
# Assay in all cases: glycan array binding signal (z-score within array); higher = stronger binding
# Details in all cases: glycan notation: IUPAC condensed, linker removed
# [1] = target: Fuc(a1-2)Gal(b1-3)GalNAc(b1-3)Gal
# Method in brief: (§1)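 Glycan array data were curated from 3228 arrays in the Consortium for Functional Glycomics database and kept only where the protein sequence was available. Glycan names were converted to IUPAC-condensed notation, and columns mapping to the same glycan were averaged. The binding signal is a within-array Z-score, averaged across arrays of the same protein sequence at different concentrations or buffers and across linkers. Negative Z-scores can be read as non-binding.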
# [2] = target: Fuc(a1-2)Gal(b1-3)GalNAc(b1-4)[Neu5Ac(a2-3)]Gal(b1-4)Glc
# Method in brief: as §1
# [3] = target: Fuc(a1-2)Gal(b1-3)GlcNAc
# Method in brief: as §1
# [4] = target: Fuc(a1-2)Gal(b1-4)Glc
# Method in brief: as §1
# [5] = target: Fuc(a1-2)[Gal(a1-3)]Gal(b1-4)GlcNAc
# Method in brief: as §1
# [6] = target: Fuc(a1-2)[GalNAc(a1-3)]Gal(b1-4)Glc
# Method in brief: as §1
# [7] = target: Fuc(a1-2)[GalNAc(a1-3)]Gal(b1-4)GlcNAc(b1-3)Gal(b1-4)GlcNAc(b1-3)Gal(b1-4)GlcNAc
# Method in brief: as §1
# [8] = target: Fuc(a1-3)GlcNAc
# Method in brief: as §1
# [9] = target: Fuc(a1-3)[Gal(b1-4)]GlcNAc(b1-3)GalNAc
# Method in brief: as §1
# [10] = target: Gal(a1-3)Gal(b1-3)Glc
# Method in brief: as §1
# [11] = target: Gal(a1-3)Gal(b1-3)GlcNAc(b1-2)Man(a1-3)[Gal(a1-3)Gal(b1-3)GlcNAc(b1-2)Man(a1-6)]Man(b1-4)GlcNAc(b1-4)GlcNAc
# Method in brief: as §1
# [12] = target: Gal(a1-3)Gal(b1-3)GlcNAc(b1-6)GalNAc
# Method in brief: as §1
# [13] = target: Gal(a1-4)Gal(b1-4)Glc
# Method in brief: as §1
# [14] = target: Gal(b1-3)Gal(b1-4)GlcNAc
# Method in brief: as §1
# [15] = target: Gal(b1-3)GalNAc(b1-4)[Neu5Ac(a2-3)]Gal(b1-4)Glc
# Method in brief: as §1
# [16] = target: Gal(b1-3)GlcNAc(a1-6)Gal(b1-4)GlcNAc
# Method in brief: as §1
# [17] = target: Gal(b1-3)GlcNAc(b1-2)Man
# Method in brief: as §1
# [18] = target: Gal(b1-3)GlcNAc(b1-3)Gal(b1-4)GlcNAc(b1-6)[Gal(b1-3)GlcNAc(b1-3)]Gal(b1-4)Glc
# Method in brief: as §1
# [19] = target: Gal(b1-3)[Fuc(a1-4)]GlcNAc(b1-3)Gal(b1-3)[Fuc(a1-4)]GlcNAc
# Method in brief: as §1
# [20] = target: Gal(b1-4)GlcNAc(b1-2)Man(a1-3)[Gal(b1-4)GlcNAc(b1-2)Man(a1-6)][Gal(b1-4)GlcNAc(b1-4)]Man(b1-4)GlcNAc(b1-4)[Fuc(a1-6)]GlcNAc
# Method in brief: as §1
# [21] = target: Gal(b1-4)GlcNAc(b1-2)Man(a1-3)[Man(a1-6)]Man(b1-4)GlcNAc(b1-4)GlcNAc
# Method in brief: as §1
# [22] = target: Gal(b1-4)GlcNAc(b1-2)Man(a1-6)[GlcNAc(b1-2)Man(a1-3)]Man(b1-4)GlcNAc(b1-4)GlcNAc
# Method in brief: as §1
# [23] = target: Gal(b1-4)GlcNAc(b1-2)[Gal(b1-4)GlcNAc(b1-6)]Man(a1-6)[GlcNAc(b1-4)][Gal(b1-4)GlcNAc(b1-2)Man(a1-3)]Man(b1-4)GlcNAc(b1-4)GlcNAc
# Method in brief: as §1
# [24] = target: Gal(b1-4)GlcNAc(b1-3)[Gal(b1-4)GlcNAc(b1-6)]GalNAc
# Method in brief: as §1
# [25] = target: Gal3S(b1-4)Glc
# Method in brief: as §1
# [26] = target: Gal3S6S(b1-4)GlcNAc
# Method in brief: as §1
# [27] = target: Gal3S6S(b1-4)GlcNAc6S
# Method in brief: as §1
# [28] = target: Glc(a1-6)Glc(a1-6)Glc
# Method in brief: as §1
# [29] = target: Glc(b1-6)Glc
# Method in brief: as §1
# [30] = target: GlcNAc(a1-4)Gal(b1-3)GlcNAc
# Method in brief: as §1
# [31] = target: GlcNAc(a1-4)Gal(b1-4)GlcNAc(b1-3)Gal(b1-4)GlcNAc
# Method in brief: as §1
# [32] = target: GlcNAc(b1-3)Gal(b1-4)GlcNAc(b1-6)[GlcNAc(b1-3)]Gal(b1-4)GlcNAc
# Method in brief: as §1
# [33] = target: GlcNAc(b1-3)[GlcNAc(b1-6)]GalNAc
# Method in brief: as §1
# [34] = target: GlcNAc(b1-4)GlcNAc(b1-4)GlcNAc(b1-4)GlcNAc(b1-4)GlcNAc
# Method in brief: as §1
# [35] = target: Man(a1-2)Man(a1-2)Man(a1-3)Man
# Method in brief: as §1
# [36] = target: MurNAc(b1-4)GlcNAc
# Method in brief: as §1
# [37] = target: Neu5Ac(a2-3)Gal(b1-3)GalNAc(b1-4)[Neu5Ac(a2-8)Neu5Ac(a2-3)]Gal(b1-4)Glc
# Method in brief: as §1
# [38] = target: Neu5Ac(a2-3)Gal(b1-4)GlcNAc(b1-3)Gal(b1-4)GlcNAc(b1-3)[Neu5Ac(a2-3)Gal(b1-4)GlcNAc(b1-3)Gal(b1-4)GlcNAc(b1-6)]GalNAc
# Method in brief: as §1
# [39] = target: Neu5Ac(a2-3)Gal(b1-4)GlcNAc(b1-3)[Neu5Ac(a2-3)Gal(b1-4)GlcNAc(b1-6)]GalNAc
# Method in brief: as §1
# [40] = target: Neu5Ac(a2-3)Gal6S(b1-4)[Fuc(a1-3)]GlcNAc
# Method in brief: as §1
# [41] = target: Neu5Ac(a2-6)Gal(b1-4)GlcNAc(b1-2)Man(a1-3)[Neu5Ac(a2-3)Gal(b1-4)GlcNAc(b1-2)Man(a1-6)]Man(b1-4)GlcNAc(b1-4)GlcNAc
# Method in brief: as §1
# [42] = target: Neu5Ac(a2-6)Gal(b1-4)GlcNAc(b1-2)Man(a1-3)[Neu5Ac(a2-6)Gal(b1-4)GlcNAc(b1-2)Man(a1-6)]Man(b1-4)GlcNAc(b1-4)GlcNAc
# Method in brief: as §1
# [43] = target: Neu5Ac(a2-6)Gal(b1-4)GlcNAc(b1-3)Gal(b1-4)GlcNAc(b1-3)GalNAc
# Method in brief: as §1
# [44] = target: Neu5Ac(a2-6)Gal(b1-4)GlcNAc(b1-3)GalNAc
# Method in brief: as §1
# [45] = target: Neu5Ac(a2-8)Neu5Ac(a2-3)Gal(b1-3)GalNAc(b1-4)[Neu5Ac(a2-3)]Gal(b1-4)Glc
# Method in brief: as §1
# [46] = target: Neu5Ac(a2-8)Neu5Ac(a2-3)[Gal(b1-3)GalNAc(b1-4)]Gal(b1-4)Glc
# Method in brief: as §1
# [47] = target: Neu5Ac(a2-8)Neu5Ac(a2-8)Neu5Ac(a2-3)[Gal(b1-3)GalNAc(b1-4)]Gal(b1-4)Glc
# Method in brief: as §1
# [48] = target: Neu5Ac(a2-8)Neu5Gc(a2-3)Gal(b1-4)GlcNAc
# Method in brief: as §1
# [49] = target: Neu5Gc(a2-3)Gal(b1-4)Glc
# Method in brief: as §1
# [50] = target: Neu5Gc(a2-3)Gal(b1-4)[Fuc(a1-4)]GlcNAc
# Method in brief: as §1
binder,measurement,setting,value
"OVGAL11 (Ovis aries), AAF64320 (protein) MDSLPNPYLQSVSLTVCYMVKIKANLLSAFGKNPELQVDFGTGTGQGGNIPFRFWYCDGMVVMNTFTDGSWQKEEKVLTDAFVPGQPFELQFLVLEKEYQVFVKNKPICQFAHRLPLQSVKMLDVRGDIVLTSVDTL",glycan array binding signal (z-score),[1],1.72
same,glycan array binding signal (z-score),[2],6.31
same,glycan array binding signal (z-score),[3],-0.096
same,glycan array binding signal (z-score),[4],-0.057
same,glycan array binding signal (z-score),[5],0.2
same,glycan array binding signal (z-score),[6],0.204
same,glycan array binding signal (z-score),[7],-0.076
same,glycan array binding signal (z-score),[8],4.51
same,glycan array binding signal (z-score),[9],-0.106
same,glycan array binding signal (z-score),[10],-0.398
same,glycan array binding signal (z-score),[11],-0.081
same,glycan array binding signal (z-score),[12],-0.082
same,glycan array binding signal (z-score),[13],-0.104
same,glycan array binding signal (z-score),[14],-0.063
same,glycan array binding signal (z-score),[15],1.62
same,glycan array binding signal (z-score),[16],-0.11
same,glycan array binding signal (z-score),[17],-0.023
same,glycan array binding signal (z-score),[18],-0.113
same,glycan array binding signal (z-score),[19],-0.101
same,glycan array binding signal (z-score),[20],-0.011
same,glycan array binding signal (z-score),[21],-0.086
same,glycan array binding signal (z-score),[22],-0.094
same,glycan array binding signal (z-score),[23],-0.095
same,glycan array binding signal (z-score),[24],0.686
same,glycan array binding signal (z-score),[25],0.199
same,glycan array binding signal (z-score),[26],-0.175
same,glycan array binding signal (z-score),[27],0.724
same,glycan array binding signal (z-score),[28],-0.089
same,glycan array binding signal (z-score),[29],0.568
same,glycan array binding signal (z-score),[30],-0.114
same,glycan array binding signal (z-score),[31],-0.089
same,glycan array binding signal (z-score),[32],-0.102
same,glycan array binding signal (z-score),[33],-0.084
same,glycan array binding signal (z-score),[34],-0.316
same,glycan array binding signal (z-score),[35],4.38
same,glycan array binding signal (z-score),[36],-0.098
same,glycan array binding signal (z-score),[37],-0.069
same,glycan array binding signal (z-score),[38],-0.068
same,glycan array binding signal (z-score),[39],-0.097
same,glycan array binding signal (z-score),[40],-0.219
same,glycan array binding signal (z-score),[41],-0.08
same,glycan array binding signal (z-score),[42],-0.138
same,glycan array binding signal (z-score),[43],-0.065
same,glycan array binding signal (z-score),[44],-0.082
same,glycan array binding signal (z-score),[45],1.75
same,glycan array binding signal (z-score),[46],13.5
same,glycan array binding signal (z-score),[47],-0.044
same,glycan array binding signal (z-score),[48],0.807
same,glycan array binding signal (z-score),[49],-0.214
same,glycan array binding signal (z-score),[50],0.714
